Screening results deposited in PubChem by National Center for Advancing Translational Sciences (NCATS).
hERG WT inh = KCNH2 (human, wildtype) channel inhibition | Q12809 | U2OS, BacMam KCNH2, thallium flux FluxOr; hits give low values | activity change, % at 1.84 µM | 340,000 compounds, 0.37% hits;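 active = maximum activity change below -70%; inconclusive = maximum activity change between -70% and -50%; inactive = maximum activity change above -50%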; note: % is set by controls: 0 for no effect and ±100 for the full control effect
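U2OS cells were transduced with wild-type KCNH2 virus (2.03 x 10^8 / mL) for 4 h at room temperature, then cultured overnight at 37 C. Thallium flux was read with FluxOr dye. Rate constants were normalized to DMSO controls.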
MBNL1 CUG block = blocks human MBNL1 binding to CUG repeat RNA; Q9NR56; TR-FRET MBNL1-His/biotin-(CUG)12 binding, 665/545 ratio; Potency, µM (titrated, usually from 57.5 µM), for the others: at the top dose activity change, negative = inhibition, actives largely listed as inhibitors; 280,000 compounds, 0.036% hits; AID 2675; active = well fitted inhibition curve with a large enough effect in the signal ratio, with a control signal flat, not every such curve was filed as active; inconclusive = small, poorly fitted or top-dose-only effect, or effect the other way, or a change in a side signal; inactive = no such curve, though single readings can be large or run the other way; the % refers to the signal ratio; note: potency is the fitted concentration of half-maximal effect; % is set by controls: 0 for no effect and ±100 for the full control effect
Target sequence (Q9NR56 whole entry, looked up): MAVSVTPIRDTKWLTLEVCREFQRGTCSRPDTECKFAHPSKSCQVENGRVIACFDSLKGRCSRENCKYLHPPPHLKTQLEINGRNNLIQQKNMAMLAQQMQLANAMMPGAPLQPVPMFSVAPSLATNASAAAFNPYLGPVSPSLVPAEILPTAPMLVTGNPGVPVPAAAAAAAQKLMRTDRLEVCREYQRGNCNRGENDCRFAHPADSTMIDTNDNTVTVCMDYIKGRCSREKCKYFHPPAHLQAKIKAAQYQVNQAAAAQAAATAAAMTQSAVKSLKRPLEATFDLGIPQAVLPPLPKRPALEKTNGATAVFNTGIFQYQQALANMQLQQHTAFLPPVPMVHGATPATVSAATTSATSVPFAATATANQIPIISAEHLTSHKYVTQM
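Ratiometric TR-FRET (665 over 545 nm, excitation 340 nm) tracks disruption of MBNL1-His/biotin-(CUG)12 complex after 60 min at room temperature, with compounds at 92 nM to 58 uM final.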
VDR inh = blocks the human vitamin D receptor; AID 504847; Potency, µM, inactives show max response, negative = inhibition, usual class: inhibitors; 400,000 compounds, 0.93% hits; P11473; VDR-SRC2-3 peptide fluorescence polarization, 2 h; note: potency is the fitted concentration of half-maximal effect; % is set by controls: 0 for no effect and ±100 for the full control effect
Target sequence (P11473 whole entry, looked up): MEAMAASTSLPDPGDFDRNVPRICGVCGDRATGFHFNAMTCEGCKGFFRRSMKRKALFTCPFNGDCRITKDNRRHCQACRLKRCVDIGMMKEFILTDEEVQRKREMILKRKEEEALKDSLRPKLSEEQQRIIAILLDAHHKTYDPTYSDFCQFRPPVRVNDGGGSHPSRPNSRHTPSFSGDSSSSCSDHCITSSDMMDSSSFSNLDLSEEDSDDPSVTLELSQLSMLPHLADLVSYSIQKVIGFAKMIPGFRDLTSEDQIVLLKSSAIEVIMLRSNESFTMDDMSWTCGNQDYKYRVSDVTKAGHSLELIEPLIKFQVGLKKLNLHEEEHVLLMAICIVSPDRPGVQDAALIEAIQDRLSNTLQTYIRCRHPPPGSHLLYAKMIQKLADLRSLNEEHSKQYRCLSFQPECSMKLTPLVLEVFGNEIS
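After 23 nl compound addition and a short centrifugation, plates sat for 2 hours at ambient temperature; polarization of fluorescence then indicated loss of VDR binding to peptide SRC2-3.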
KCNH2 3.1 inh = blocks the human KCNH2 3.1 channel isoform; U2OS KCNH2 3.1, thallium flux FluxOr; hits give low values; activity change, % (tested at about 1.8 µM); 340,000 compounds, 0.95% hits;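 active = maximum activity change below -70%; inconclusive = maximum activity change from -70% to -50%; inactive = maximum activity change above -50%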;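 note: thallium influx rate constant from kinetic fluorescence after stimulation buffer; % is set by controls: 0 for no effect and ±100 for the full control effect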
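Thallium flux via FluxOr fluorescence (Red40 quencher, 45 min loading) in U2OS cells virally expressing the KCNH2 3.1 isoform (1.77 x 10^8 /mL virus, overnight at 37 C). Rate constants from 2-min kinetic reads post-stimulation, normalised to positive and negative controls.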
PLK1 PBD inh = PLK1 (human) polo-box domain binding inhibition. P53350. Plk1 PBD binding of FITC phosphopeptide, fluorescence polarization. Potency, µM, for the others: max response, negative = inhibition, usual class: inhibitors. 360,000 compounds, 2.8% hits. AID 720504; note: potency is the fitted concentration of half-maximal effect; series mostly up to about 57 µM; % is set by controls: 0 for no effect and ±100 for the full control effect; nearly all actives have a fitted effect of over 65% in size
CBFb-RUNX1 inh = CBF-beta/RUNX1 interaction disruption | AlphaScreen CBFb-His/RUNX1-biotin binding, biochemical | 230,000 tested, under 10 active | Potency, µM (titrated, usually from 59.8 µM), for inactives: top-dose activity, negative = inhibition, usual class: inhibitors | AID 1477 | Q01196+Q13951; note: % of control where 0% means no effect
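His-tagged CBF-beta and biotinylated RUNX1 (30 nM each) were premixed 20 min at room temperature, exposed to compound for 15 min, then given nickel-chelate and streptavidin AlphaScreen beads (50 ng each). After 90 min, AlphaScreen signal was read.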
An asterisk follows results filed as active; u = inconclusive; x = no result given. This is a sample that favours compounds with a hit; in the whole collection about 3.8% have one here. Unless noted, calls come from the whole dose curve; as a rule, active = well fitted curve in the direction sought with a large enough effect; inconclusive = small, poorly fitted or top-dose-only effect, or another doubt; inactive = no such curve, though single readings can be large; an effect the other way counts as inactive or inconclusive.

SMILES	hERG WT inh	MBNL1 CUG block	VDR inh	KCNH2 3.1 inh	PLK1 PBD inh	CBFb-RUNX1 inh
CC1(c2ccccc2)CC(C)(C)N2C(=O)/C(=C3\SC(=S)NC3=O)c3cccc1c32 (centres undefined)	1.1	u	-1.0%	1.6	23.8µM*	-22.7%
O=C(Nc1nncs1)c1cc(-c2ccco2)nc2ccccc12	-72.7*	x	-3.7%	-0.1	u	x
c1ccc(-c2cc(-c3nn4c(-c5ccco5)nnc4s3)c3ccccc3n2)cc1	-15.9	4.0%	-13.0%	-3.5	u	3.0%
CC1=NN(c2ccccc2)C(=O)/C1=C\c1sccc1C	5.9	3.8%	u	11.5	10.6µM*	6.3%
Cc1ccc(NC(=O)Cn2c(O)c(N=NC(N)=O)c3ccccc32)cc1	-3.8	u	-2.6%	11.4	-1.5%	1.4%
CC(=O)c1cccc(NC(=O)c2nc3ccccc3n(C)c2=O)c1	x	x	-3.4%	x	x	x
Oc1ccc(N=Nc2ccc(Br)cc2)c(O)c1	-23.8	u	-7.1%	0.1	-4.2%	u
COc1ccc(-c2cn(-c3ccc(C)cc3C)c(=S)[nH]2)cc1OC	1.1	-3.3%	-5.9%	2.0	-24.4%	x
COC(=O)C1CCN(C(=O)c2cc(-c3ccco3)nc3ccccc23)CC1	-18.3	x	-11.7%	-7.2	29.9µM*	x
CCOc1ccc(-n2cc(-c3ccccc3)c3c(N4CCN(c5ccccc5OC)CC4)ncnc32)cc1	x	x	15.3%	x	x	x
Cc1ccc(Cl)cc1N1CCN(C(=O)Cn2cnc3onc(-c4ccc(F)cc4)c3c2=O)CC1	x	x	11.9%	x	x	x
CC1CCN(C(=S)c2ccccc2O)CC1	-8.8	-4.2%	u	12.7	15µM*	-1.3%
Cc1cc(C=C(C#N)C#N)c(C)n1-c1ccccc1	-6.9	8.7%	-1.4%	3.8	1.0%	2.2%
CCSC1(SCC)N=C(N)C2(C#N)C(c3ccccc3)NC3=C(CCC3)C12C#N (centres undefined)	-8.5	1.9%	-1.0%	1.0	-8.4%	-2.6%
Cc1cc(CN2C(=O)c3ccccc3C2=O)cc(N2CCOCC2)c1	-293.6*	u	8.6%	4.6	-1.5%	-1.0%
C=CCNC(=O)c1ccc(CN(c2ccc(OCC)cc2)S(=O)(=O)c2ccc(C)cc2)cc1	u	-8.6%	13.1%	-88.0*	0.0%	x
Cc1ccc(C(=O)Nc2cccnc2)cc1S(=O)(=O)N1CCCCC1	6.1	1.2%	u	5.0	16.8µM*	4.6%
c1ccc(CNc2ncnc3ccc(-c4ccoc4)cc23)cc1	x	x	25.1µM*	x	x	x
CCOC(=O)c1c(N)sc2c1CCC1C(=O)N(C3CCCCC3)C(=O)C21 (centres undefined)	-5.3	4.9%	-9.2%	-2.2	18.9µM*	9.8%
CCc1ccc(CNC(=O)COc2cc(=O)n(CC)c3ccccc23)cc1	x	x	-4.6%	x	x	x
N#Cc1nc(N2CCCCC2)nc(N(c2ccccc2)c2ccccc2)n1	x	x	-19.5%	x	x	x
CCOC(=O)C1=C(CSc2nc3c(cc2C#N)CCC3)OC(N)=C(C#N)C1c1ccccc1 (centres undefined)	-17.0	4.9%	8.8%	9.0	16.8µM*	-4.6%
CC1(c2ccccc2)NC(=O)N(CC(=O)Nc2nc(-c3ccccn3)cs2)C1=O (centres undefined)	-4.0	x	-28.7%	-4.7	u	x
O=C(Nc1ccc(Br)cc1F)c1ccc2nc(CCc3ccccc3)oc2c1	x	x	13.2%	x	x	x
CC(C)C(=O)N(c1ccc2oc(=O)sc2c1)S(=O)(=O)c1cccs1	-0.5	12.4%	44.7µM*	x	-29.7%	-22.7%
SMILES	hERG WT inh	MBNL1 CUG block	VDR inh	KCNH2 3.1 inh	PLK1 PBD inh	CBFb-RUNX1 inh
O=C(NCc1ccccn1)c1nc(-c2cccs2)no1	1.9	-7.3%	-8.6%	9.3	26.7µM*	2.6%
Cc1ccc2c(c1)-c1c(ssc1=S)C(C)(C)N2C(=O)c1ccco1	-3.9	4.4%	-58.3%	-3.0	2.12µM*	-28.5%
O=C(CNC(=O)c1ccco1)Nc1ccc(F)cc1	-21.1	-1.7%	-13.5%	10.8	26.7µM*	0.3%
CCOC(=O)c1ccc(N2C(=O)CC(SCC(=O)Nc3ccc(S(N)(=O)=O)cc3)C2=O)cc1 (centres undefined)	-13.8	-0.5%	u	-9.9	29.9µM*	9.4%
Cc1c(Cl)cccc1NC(=O)CSc1nc(=O)[nH]c2c1CCCC2	x	x	3.1%	x	x	x
Cc1ccc2occ(CC(=O)Nc3c(C(=O)Nc4ccc(Cl)cc4)oc4ccccc34)c2c1	x	x	-5.5%	x	x	x
C=CCNC(=O)c1cc(Cl)cc(Cl)c1	-0.4	-15.6%	u	10.8	29.9µM*	22.0%
O=C1OCc2nc3cc4c(cc3c(-c3ccc(F)cc3)c21)OCO4	-7.7	10.5%	u	-4.2	23.8µM*	x
COc1ccc(OC(=O)N(C)C[C@@H]2OCc3cn(nn3)CCCC(=O)N([C@H](C)CO)C[C@H]2C)cc1	x	x	x	x	-12.5%	x
CCOC(=O)c1cc(-c2ccc(OC)cc2)n(CCC(=O)Nc2cccc(C(C)=O)c2)c1C	x	x	0.9%	x	x	x
CCc1cc2cc(C)ccc2nc1SCC(=O)N1CC(=O)Nc2ccccc21	23.3	-5.1%	5.1%	18.0	5.7%	x
COc1cccc(C(=O)NCc2nnc(SCC(=O)Nc3nccs3)n2-c2ccccc2)c1	1.8	5.7%	-20.9%	0.0	-5.1%	4.4%
N#CC1=C2SCN(C3CCCCC3)CN2C(=O)CC1c1ccc(Cl)cc1 (centres undefined)	x	x	22.4µM*	x	x	x
O=C(NC1CCCCC1)n1c(=O)oc2ccccc21	25.1	-5.3%	6.0%	10.8	u	9.4%
COc1ccccc1CNC(=O)CC1N=C2c3ccccc3N=C(SCC(=O)Nc3ccc(F)cc3)N2C1=O (centres undefined)	x	x	-0.9%	x	x	x
Cc1ccc(-n2ncc3c(N4CCC(Cc5ccccc5)CC4)ncnc32)cc1	x	x	6.5%	x	x	x
COC(=O)N1C(=O)[C@@](c2ccc(OC)cc2)(C(C)C)N1C(=O)OC	-11.5	-15.4%	13.9%	14.5	-25.8%	x
Cc1ccccc1CNC(=O)c1ccc(NC(=O)c2nsc3ccccc23)cc1	x	x	10.5%	x	x	x
CSCC[C@H](NC(=O)COc1cc2c(c3oc(=O)c(C)c(C)c13)CCC(C)(C)O2)C(=O)O	8.4	27.2%	-20.5%	9.4	29.9µM*	x
COc1cc(CN2CCC(n3nccc3NC(=O)c3ccccc3OC)CC2)ccc1F	-106.1*	-10.3%	1.6%	-70.1*	-0.3%	x
CCOc1ccc(C(=O)CSc2nc3cc(C(=O)NC4CCCC4)ccc3c(=O)n2CC2CCCO2)cc1 (centres undefined)	x	x	4.5%	x	x	x
O=C1CN(S(=O)(=O)c2ccccc2Cl)CCN1	-0.5	x	-13.8%	7.6	15µM*	x
